From the supplement of paper PMC10849652
Of roughly 8,800 targets only a part is listed; those with a hit were picked by preference. About 0.5% of all pairs of compound and target were hits.

What follows are targets tested with Cc1cccc(CC(=O)N2CCc3c2ccc(-c2cn(C)c4ncnc(N)c24)c3F)n1 (assay: log2 fold change, soluble protein after heating vs DMSO (PISA); higher = thermal stabilisation; K562 lysate, 10 uM; active = over 0.2 and 3.5 SD of the protein, either way, in both replicates (recomputed)).
In short: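 Dounce homogenisation of K562 pellets in PBS pH 7.4 with 1 mM MgCl2 produced a crude extract, used at 1 mg/mL protein. Exposure to 10 μM compound lasted 30 min, and aliquots were then heated for 3 min across 48°C-58°C, pooled and brought to 0.5% NP-40 at 4°C. The supernatant after 21,000xg for 90 min was quantified by TMTpro 16plex LC-MS/MS with channel sums equalised. Duplicate values are given as log-two fold change in thermal stability relative to solvent controls.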

Sequence of UniProt Q9GZY8 (Q9GZY8 whole entry, looked up): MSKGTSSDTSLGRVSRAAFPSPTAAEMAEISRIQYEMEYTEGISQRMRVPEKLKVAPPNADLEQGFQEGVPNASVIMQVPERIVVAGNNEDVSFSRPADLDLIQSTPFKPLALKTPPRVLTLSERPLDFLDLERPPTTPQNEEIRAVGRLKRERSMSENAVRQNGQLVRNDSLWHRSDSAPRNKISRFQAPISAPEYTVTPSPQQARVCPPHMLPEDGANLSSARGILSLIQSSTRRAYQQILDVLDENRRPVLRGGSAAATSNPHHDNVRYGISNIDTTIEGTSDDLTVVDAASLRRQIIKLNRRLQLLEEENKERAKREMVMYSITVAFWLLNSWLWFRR
Sequence of UniProt O95297 (O95297 whole entry, looked up): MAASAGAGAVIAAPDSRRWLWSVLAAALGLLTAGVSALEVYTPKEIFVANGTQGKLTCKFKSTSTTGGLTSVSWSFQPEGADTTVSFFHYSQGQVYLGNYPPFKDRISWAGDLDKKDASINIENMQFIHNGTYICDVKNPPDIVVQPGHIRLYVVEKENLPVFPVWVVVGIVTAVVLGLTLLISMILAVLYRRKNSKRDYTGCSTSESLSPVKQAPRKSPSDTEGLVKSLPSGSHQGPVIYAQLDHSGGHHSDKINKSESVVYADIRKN
Sequence of UniProt Q8IWC1 (Q8IWC1 whole entry, looked up): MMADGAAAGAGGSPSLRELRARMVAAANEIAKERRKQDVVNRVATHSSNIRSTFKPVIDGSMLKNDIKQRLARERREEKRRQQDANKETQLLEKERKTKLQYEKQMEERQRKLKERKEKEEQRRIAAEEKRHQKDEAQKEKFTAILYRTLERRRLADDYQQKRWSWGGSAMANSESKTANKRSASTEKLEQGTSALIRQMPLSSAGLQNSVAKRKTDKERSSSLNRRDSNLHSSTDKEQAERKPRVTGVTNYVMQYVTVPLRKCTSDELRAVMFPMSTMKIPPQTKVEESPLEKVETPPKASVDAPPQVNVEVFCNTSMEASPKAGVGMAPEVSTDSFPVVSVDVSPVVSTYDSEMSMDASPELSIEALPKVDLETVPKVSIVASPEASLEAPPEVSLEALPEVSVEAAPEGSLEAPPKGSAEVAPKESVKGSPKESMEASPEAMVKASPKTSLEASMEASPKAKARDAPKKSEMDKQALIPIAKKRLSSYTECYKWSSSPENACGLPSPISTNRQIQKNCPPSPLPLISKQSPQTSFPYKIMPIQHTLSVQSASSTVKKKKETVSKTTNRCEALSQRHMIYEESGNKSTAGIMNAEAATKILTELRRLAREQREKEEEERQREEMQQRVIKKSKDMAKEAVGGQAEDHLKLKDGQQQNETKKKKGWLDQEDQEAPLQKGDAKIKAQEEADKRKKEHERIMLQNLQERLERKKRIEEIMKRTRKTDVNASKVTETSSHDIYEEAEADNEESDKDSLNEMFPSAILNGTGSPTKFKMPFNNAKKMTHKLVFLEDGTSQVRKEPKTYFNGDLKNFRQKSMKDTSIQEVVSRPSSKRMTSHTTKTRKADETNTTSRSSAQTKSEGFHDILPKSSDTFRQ
Sequence of UniProt Q9BV79 (Q9BV79 whole entry, looked up): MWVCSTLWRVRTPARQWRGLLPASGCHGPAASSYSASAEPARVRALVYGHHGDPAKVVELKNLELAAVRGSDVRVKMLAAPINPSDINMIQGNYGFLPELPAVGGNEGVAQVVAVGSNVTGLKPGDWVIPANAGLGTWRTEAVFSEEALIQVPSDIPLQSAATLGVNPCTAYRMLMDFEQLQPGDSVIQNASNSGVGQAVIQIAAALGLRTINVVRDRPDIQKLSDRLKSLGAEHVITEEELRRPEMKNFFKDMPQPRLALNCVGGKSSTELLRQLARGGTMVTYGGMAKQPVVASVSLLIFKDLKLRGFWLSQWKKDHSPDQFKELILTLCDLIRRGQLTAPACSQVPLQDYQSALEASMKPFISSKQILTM
Sequence of UniProt O15243 (O15243 whole entry, looked up): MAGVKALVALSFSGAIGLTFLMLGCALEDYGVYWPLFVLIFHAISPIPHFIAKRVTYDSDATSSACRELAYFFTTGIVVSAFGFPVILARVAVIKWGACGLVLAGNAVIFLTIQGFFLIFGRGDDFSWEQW
Sequence of UniProt Q15013 (Q15013 whole entry, looked up): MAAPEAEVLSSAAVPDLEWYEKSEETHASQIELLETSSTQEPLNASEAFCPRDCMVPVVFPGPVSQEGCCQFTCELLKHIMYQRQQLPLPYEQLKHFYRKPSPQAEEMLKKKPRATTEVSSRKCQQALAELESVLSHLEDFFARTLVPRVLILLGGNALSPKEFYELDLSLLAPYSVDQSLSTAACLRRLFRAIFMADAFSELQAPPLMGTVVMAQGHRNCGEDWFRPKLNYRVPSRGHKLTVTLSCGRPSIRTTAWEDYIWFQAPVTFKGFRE
Sequence of UniProt P28482 (P28482 whole entry, looked up): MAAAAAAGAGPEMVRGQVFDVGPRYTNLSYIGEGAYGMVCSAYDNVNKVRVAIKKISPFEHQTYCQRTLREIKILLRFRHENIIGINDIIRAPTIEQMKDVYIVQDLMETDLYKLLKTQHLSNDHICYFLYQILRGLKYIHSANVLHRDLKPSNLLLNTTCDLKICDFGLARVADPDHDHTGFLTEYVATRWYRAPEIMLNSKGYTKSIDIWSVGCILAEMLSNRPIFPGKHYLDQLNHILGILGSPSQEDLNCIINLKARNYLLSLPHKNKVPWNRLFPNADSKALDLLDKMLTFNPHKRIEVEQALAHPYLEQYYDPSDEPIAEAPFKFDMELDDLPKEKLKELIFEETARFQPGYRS
Sequence of UniProt Q9UBU8 (Q9UBU8 whole entry, looked up): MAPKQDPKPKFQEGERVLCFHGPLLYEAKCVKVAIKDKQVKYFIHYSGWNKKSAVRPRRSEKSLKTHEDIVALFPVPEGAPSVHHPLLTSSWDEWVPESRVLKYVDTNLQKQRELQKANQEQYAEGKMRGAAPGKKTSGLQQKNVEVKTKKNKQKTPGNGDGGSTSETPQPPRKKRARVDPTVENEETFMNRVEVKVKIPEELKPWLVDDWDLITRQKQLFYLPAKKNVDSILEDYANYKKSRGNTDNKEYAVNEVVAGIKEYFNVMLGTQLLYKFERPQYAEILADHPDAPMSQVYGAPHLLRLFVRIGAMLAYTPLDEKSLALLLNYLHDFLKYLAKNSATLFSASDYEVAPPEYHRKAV
Sequence of UniProt Q9Y6R4 (Q9Y6R4 whole entry, looked up): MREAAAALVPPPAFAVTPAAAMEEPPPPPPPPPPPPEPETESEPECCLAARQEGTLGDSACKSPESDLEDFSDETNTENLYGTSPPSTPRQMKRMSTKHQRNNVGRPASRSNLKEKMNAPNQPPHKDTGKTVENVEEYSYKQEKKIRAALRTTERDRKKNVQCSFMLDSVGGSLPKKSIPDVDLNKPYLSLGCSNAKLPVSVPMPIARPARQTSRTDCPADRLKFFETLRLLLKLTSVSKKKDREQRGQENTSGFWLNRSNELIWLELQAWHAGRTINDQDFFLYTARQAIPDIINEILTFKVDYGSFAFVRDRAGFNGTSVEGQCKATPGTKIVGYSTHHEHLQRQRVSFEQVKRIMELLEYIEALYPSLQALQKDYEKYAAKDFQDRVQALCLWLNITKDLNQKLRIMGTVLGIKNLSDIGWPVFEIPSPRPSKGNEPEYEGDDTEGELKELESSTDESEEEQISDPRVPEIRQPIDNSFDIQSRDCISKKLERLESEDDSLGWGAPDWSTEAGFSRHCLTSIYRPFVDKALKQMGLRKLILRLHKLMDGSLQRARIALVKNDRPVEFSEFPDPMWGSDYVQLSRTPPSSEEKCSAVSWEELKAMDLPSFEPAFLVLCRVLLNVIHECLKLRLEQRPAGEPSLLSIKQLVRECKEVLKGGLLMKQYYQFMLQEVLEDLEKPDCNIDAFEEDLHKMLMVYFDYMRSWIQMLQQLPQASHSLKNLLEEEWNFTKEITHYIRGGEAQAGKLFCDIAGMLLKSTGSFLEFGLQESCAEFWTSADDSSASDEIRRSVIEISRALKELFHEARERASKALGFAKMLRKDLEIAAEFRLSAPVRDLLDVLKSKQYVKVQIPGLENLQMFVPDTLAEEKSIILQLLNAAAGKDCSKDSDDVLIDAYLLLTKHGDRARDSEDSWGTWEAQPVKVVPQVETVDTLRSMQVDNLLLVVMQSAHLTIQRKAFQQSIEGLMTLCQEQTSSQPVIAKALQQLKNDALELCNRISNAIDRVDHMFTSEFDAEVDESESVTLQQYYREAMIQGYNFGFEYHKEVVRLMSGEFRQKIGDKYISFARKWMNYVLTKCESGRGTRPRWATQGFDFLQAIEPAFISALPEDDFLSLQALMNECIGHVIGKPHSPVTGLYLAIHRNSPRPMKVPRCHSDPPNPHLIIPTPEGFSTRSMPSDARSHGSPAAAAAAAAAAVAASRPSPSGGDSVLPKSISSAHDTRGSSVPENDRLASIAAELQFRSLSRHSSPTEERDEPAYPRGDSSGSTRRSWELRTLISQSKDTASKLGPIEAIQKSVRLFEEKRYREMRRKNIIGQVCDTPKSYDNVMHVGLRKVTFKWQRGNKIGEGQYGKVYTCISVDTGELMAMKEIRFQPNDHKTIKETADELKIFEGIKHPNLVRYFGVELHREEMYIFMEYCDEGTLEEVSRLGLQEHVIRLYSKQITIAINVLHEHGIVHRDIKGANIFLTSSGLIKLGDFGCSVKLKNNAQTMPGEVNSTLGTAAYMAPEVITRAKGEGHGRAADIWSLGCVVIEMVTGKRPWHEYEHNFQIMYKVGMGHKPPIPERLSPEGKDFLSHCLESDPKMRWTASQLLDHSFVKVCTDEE
Sequence of UniProt P48059 (P48059 whole entry, looked up): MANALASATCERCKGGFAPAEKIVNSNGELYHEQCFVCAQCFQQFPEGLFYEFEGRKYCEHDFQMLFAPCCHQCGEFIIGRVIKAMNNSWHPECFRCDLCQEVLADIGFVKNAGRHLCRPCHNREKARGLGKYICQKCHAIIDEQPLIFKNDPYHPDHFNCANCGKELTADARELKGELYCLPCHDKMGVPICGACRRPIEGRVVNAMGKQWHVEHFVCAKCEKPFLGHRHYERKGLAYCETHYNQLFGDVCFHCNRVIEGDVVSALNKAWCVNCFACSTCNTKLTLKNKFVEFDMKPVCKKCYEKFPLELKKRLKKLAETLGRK

log2 fold change, inactive:
MAD2L1BP isoform 3 (UniProt Q15013) 0.008
MORF4L1 isoform 2 (UniProt Q9UBU8) 0.006
MCUB (UniProt Q9NWR8) -0.016
LPIN1 isoform 7 (UniProt Q14693) 0.097
MECR (UniProt Q9BV79) 0.013
MPZL1 (UniProt O95297) -0.107
MAPK14 (UniProt Q16539) 0.015
MAPK1 (UniProt P28482) -0.061
MARCHF6 (UniProt O60337) -0.005
KMT2A isoform 3 (UniProt Q03164) 0.069
MAP3K4 (UniProt Q9Y6R4) -0.041
MRPL19 (UniProt P49406) 0.051
MFF isoform 2 (UniProt Q9GZY8) 0.24
METTL21A (UniProt Q8WXB1) 0.016
MRPL35 (UniProt Q9NZE8) 0.039
LETM1 (UniProt O95202) -0.085
MAP7D3 (UniProt Q8IWC1) 0.06
KIF4A (UniProt O95239) -0.006
MLH1 (UniProt P40692) 0.038
LEPROT (UniProt O15243) 0.056
MAP2K2 (UniProt P36507) -0.015
LIMS1 isoform 3 (UniProt P48059) 0.038
